# From the supplement of paper PMC10849652
# Targets with a hit are over-represented here; the source holds about 7,900 in all. About 0.6% of all pairs of compound and target were hits. A number with no mark means an inactive call.
# Key:
# Test in all cases: log2 fold change, soluble protein after heating vs DMSO (PISA); higher = thermal stabilisation; K562 cells, 10 uM, 30 min; active = over 0.2 and 3.5 SD of the protein, either way, in both replicates (recomputed)
# [1] = compound: CC1=C(C=C(C=C1)NC(=O)C2=CC(=CC=C2)C(C)(C)C#N)NC3=CC4=C(C=C3)N=CN(C4=O)C
# Summary of the method: (§1)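 Soluble protein was defined as the supernatant after 21,000xg for 90 min. It came from K562 cells at 2×10^6 cells/mL given 10 μM compound for 30 min, heated in aliquots for 3 min across 48°C-58°C, pooled, and extracted in PBS with 0.5% NP-40 at 4°C, and was quantified by TMTpro 16plex LC-MS/MS with equalised channel sums. Thermal stability against control samples, from duplicates, is reported as log2 fold change.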
# [2] = compound: CC1=C(C=C(C=C1)NC(=O)C2=CC(=CC=C2)N(C)C)NC(=O)C3=CC=C(C=C3)O
# Summary of the method: as §1
# [3] = compound: CC1=CC=C(C=C1)SC2=C3C=C(SC3=CN=C2)C(=O)N
# Summary of the method: as §1
# [4] = compound: CC1=NC(=CC=C1)C2=C(N=C(N2)C(C)(C)C)C3=CC4=NC=CN=C4C=C3
# Summary of the method: as §1
# Nexturastat A = compound: CCCCN(Cc1ccc(C(=O)NO)cc1)C(=O)Nc1ccccc1 [Nexturastat A]
# Summary of the method: as §1
# vemurafenib = compound: CCCS(=O)(=O)Nc1ccc(F)c(C(=O)c2c[nH]c3ncc(-c4ccc(Cl)cc4)cc23)c1F [vemurafenib]
# Summary of the method: as §1
# [5] = compound: CCCS(=O)(=O)Nc1ccc(F)c(C(=O)c2c[nH]c3ncc(Cl)cc23)c1F
# Summary of the method: as §1
# [6] = compound: CCCc1cc(C)[nH]c(=O)c1CNC(=O)c1cc(-c2ccnc(N3CCN(C)CC3)c2)cc2c1cnn2C(C)C
# Summary of the method: as §1
# givinostat = compound: CCN(CC)Cc1ccc2cc(COC(=O)Nc3ccc(C(=O)NO)cc3)ccc2c1 [givinostat]
# Summary of the method: as §1
# barasertib = compound: CCN(CCCOc1ccc2c(Nc3cc(CC(=O)Nc4cccc(F)c4)[nH]n3)ncnc2c1)CCOP(=O)(O)O [barasertib]
# Summary of the method: as §1
# [7] = compound: CC[C@@H]1C(=O)N(C)c2cnc(Nc3ccc(C(=O)NC4CCN(C)CC4)cc3OC)nc2N1C1CCCC1
# Summary of the method: as §1
# volasertib = compound: CC[C@@H]1C(=O)N(C)c2cnc(Nc3ccc(C(=O)N[C@H]4CC[C@H](N5CCN(CC6CC6)CC5)CC4)cc3OC)nc2N1C(C)C [volasertib]
# Summary of the method: as §1
# [8] = compound: CC[C@H](C)N1C=C(C2=C(C=C(C=C21)C3=CN=C(C=C3)N4CCNCC4)C(=O)NCC5=C(C=C(NC5=O)C)C)C
# Summary of the method: as §1
# epoxomicin = compound: CC[C@H](C)[C@@H](C(=O)N[C@@H]([C@@H](C)O)C(=O)N[C@@H](CC(C)C)C(=O)[C@]1(CO1)C)NC(=O)[C@H]([C@@H](C)CC)N(C)C(=O)C [epoxomicin]
# Summary of the method: as §1
# [9] = compound: CCn1c(C(=O)N(C2CC2)C2CC2)cc2c3c(ncn3C)c(Nc3cc(C)n(C)n3)nc21
# Summary of the method: as §1
# [10] = compound: CCn1cc(-c2ccnc3[nH]c(-c4cccc(CN(C)C)c4)cc23)c(-c2ccc(NC(=O)N(C)C)cc2)n1
# Summary of the method: as §1
# [11] = compound: CN(C)CC(=O)Nc1ccc2[nH]c(=O)c3ccccc3c2c1
# Summary of the method: as §1
# rosiglitazone = compound: CN(CCOC1=CC=C(C=C1)C[C@H]2C(=O)NC(=O)S2)C3=CC=CC=N3 (racemic) [rosiglitazone]
# Summary of the method: as §1
# [12] = compound: CN1C2=C(C3=C1C(=O)N(N=C3)CC4=CC(=CC=C4)N)SC(=C2)S(=O)C
# Summary of the method: as §1
# [13] = compound: CN1CCC(CNc2ccc3ncc(-c4cccc(OC(F)(F)F)c4)n3n2)CC1
# Summary of the method: as §1
# Chain of UniProt Q5TA31 (Q5TA31 whole entry, looked up): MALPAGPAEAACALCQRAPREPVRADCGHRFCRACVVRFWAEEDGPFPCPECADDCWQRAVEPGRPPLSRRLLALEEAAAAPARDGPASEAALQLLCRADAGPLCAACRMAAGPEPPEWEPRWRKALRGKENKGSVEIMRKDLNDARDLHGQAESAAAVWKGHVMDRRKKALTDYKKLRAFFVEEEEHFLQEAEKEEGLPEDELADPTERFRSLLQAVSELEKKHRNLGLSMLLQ
# Chain of UniProt Q9UPN6 (Q9UPN6 whole entry, looked up): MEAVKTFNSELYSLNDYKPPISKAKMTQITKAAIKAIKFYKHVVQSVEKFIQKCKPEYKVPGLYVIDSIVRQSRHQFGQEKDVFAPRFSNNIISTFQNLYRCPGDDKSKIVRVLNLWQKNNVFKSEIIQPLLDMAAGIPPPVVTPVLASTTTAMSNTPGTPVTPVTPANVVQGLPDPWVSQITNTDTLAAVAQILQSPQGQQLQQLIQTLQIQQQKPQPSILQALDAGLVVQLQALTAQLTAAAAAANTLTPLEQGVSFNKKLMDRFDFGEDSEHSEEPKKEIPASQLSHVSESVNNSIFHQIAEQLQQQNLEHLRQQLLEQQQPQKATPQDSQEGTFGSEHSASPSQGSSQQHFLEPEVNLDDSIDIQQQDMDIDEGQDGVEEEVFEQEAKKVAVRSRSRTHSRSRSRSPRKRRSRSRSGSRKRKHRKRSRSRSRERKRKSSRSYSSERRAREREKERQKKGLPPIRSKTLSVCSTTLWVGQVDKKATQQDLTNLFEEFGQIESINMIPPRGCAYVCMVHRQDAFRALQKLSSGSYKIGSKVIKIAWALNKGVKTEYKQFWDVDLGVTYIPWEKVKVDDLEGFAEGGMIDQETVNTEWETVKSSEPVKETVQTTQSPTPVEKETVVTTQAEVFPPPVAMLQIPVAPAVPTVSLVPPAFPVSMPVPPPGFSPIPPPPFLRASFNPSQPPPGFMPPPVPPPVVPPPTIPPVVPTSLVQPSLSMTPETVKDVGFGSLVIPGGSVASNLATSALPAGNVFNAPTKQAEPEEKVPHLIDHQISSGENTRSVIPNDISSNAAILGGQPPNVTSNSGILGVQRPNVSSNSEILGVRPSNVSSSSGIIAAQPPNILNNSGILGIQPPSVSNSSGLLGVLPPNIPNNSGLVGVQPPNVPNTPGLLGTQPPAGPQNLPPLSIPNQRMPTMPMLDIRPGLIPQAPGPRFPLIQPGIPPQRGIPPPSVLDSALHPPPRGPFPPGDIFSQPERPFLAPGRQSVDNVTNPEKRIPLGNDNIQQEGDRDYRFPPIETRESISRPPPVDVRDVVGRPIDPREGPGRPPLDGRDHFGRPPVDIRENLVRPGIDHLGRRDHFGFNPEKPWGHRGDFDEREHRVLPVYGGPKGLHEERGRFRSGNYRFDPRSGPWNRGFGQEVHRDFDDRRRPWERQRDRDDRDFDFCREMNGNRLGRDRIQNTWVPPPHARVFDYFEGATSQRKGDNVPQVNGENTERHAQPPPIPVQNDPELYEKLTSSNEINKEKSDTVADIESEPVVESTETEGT
# Chain of UniProt Q9NTJ5 (Q9NTJ5 whole entry, looked up): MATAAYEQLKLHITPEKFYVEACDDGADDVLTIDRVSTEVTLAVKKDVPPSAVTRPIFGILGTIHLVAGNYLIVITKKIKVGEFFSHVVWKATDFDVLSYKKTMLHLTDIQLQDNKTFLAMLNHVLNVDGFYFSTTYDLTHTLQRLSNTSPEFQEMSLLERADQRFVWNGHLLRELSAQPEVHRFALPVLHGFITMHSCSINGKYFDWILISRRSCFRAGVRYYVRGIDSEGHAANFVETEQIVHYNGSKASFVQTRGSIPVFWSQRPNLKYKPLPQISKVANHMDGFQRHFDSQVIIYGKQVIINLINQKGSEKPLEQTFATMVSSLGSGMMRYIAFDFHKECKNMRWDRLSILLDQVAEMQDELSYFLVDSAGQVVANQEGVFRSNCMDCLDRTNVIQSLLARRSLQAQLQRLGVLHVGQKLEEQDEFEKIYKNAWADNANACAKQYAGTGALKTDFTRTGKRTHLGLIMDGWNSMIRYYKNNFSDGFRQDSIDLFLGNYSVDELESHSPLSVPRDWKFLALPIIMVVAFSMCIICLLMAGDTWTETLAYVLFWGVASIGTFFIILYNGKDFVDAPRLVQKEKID
# Chain of UniProt Q8N122 (Q8N122 whole entry, looked up): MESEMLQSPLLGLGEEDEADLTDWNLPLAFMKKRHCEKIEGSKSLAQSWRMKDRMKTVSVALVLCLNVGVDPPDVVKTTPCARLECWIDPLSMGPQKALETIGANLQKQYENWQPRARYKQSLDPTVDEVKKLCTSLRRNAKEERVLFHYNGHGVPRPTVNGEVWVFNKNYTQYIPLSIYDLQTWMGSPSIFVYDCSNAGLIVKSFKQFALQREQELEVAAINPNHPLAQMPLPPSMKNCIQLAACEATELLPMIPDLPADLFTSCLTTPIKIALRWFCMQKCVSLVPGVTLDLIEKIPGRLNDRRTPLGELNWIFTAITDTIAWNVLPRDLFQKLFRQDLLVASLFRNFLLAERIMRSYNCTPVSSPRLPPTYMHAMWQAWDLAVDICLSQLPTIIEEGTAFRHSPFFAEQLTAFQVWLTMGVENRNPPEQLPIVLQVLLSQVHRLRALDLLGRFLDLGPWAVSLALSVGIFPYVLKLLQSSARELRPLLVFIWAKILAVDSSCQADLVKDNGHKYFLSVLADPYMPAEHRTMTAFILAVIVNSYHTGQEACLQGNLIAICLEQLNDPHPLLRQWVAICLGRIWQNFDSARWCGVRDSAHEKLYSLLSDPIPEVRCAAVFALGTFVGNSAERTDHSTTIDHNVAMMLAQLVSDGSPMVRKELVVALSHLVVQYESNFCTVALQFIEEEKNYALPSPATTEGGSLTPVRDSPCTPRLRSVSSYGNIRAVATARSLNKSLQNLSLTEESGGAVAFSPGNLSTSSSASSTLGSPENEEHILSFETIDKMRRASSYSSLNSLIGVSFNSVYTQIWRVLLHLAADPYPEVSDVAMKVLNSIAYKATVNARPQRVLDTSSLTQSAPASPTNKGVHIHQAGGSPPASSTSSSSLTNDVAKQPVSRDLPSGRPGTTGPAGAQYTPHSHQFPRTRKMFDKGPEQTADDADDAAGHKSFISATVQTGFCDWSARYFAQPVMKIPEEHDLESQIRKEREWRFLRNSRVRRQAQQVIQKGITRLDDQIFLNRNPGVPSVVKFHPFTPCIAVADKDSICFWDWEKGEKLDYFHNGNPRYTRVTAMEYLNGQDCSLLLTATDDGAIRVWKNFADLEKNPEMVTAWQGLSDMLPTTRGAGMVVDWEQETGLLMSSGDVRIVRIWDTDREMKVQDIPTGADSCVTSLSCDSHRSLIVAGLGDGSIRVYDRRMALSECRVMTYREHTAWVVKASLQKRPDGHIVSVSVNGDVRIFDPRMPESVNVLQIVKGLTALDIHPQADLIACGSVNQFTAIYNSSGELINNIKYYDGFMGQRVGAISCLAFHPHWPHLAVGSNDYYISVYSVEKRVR
# Chain of UniProt Q8IXJ6 (Q8IXJ6 whole entry, looked up): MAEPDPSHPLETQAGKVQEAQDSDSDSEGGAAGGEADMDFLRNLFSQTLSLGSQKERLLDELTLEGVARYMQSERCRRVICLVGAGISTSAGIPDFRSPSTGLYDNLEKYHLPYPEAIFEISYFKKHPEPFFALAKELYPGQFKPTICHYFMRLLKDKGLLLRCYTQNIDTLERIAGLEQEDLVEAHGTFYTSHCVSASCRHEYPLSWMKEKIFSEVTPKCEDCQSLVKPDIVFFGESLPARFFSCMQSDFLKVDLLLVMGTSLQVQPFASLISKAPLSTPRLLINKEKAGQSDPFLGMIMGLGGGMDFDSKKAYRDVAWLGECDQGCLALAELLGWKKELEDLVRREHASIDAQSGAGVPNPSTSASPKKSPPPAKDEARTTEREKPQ
# Chain of UniProt Q14493 (Q14493 whole entry, looked up): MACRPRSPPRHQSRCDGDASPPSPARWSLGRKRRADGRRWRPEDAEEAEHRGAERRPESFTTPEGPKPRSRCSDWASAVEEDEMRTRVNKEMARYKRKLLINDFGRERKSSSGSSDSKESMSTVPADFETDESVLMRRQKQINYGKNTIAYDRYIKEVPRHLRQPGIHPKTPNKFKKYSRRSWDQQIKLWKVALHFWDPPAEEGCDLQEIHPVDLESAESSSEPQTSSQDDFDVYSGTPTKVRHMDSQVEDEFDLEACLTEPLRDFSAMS
# Chain of UniProt P11233 (P11233 whole entry, looked up): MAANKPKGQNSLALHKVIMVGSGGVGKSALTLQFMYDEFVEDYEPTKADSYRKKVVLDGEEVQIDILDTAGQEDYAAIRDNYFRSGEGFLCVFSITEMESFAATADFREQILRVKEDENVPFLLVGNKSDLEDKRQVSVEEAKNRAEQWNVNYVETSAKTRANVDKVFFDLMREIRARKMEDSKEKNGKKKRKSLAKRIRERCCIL
# Chain of UniProt Q9HB90 (Q9HB90 whole entry, looked up): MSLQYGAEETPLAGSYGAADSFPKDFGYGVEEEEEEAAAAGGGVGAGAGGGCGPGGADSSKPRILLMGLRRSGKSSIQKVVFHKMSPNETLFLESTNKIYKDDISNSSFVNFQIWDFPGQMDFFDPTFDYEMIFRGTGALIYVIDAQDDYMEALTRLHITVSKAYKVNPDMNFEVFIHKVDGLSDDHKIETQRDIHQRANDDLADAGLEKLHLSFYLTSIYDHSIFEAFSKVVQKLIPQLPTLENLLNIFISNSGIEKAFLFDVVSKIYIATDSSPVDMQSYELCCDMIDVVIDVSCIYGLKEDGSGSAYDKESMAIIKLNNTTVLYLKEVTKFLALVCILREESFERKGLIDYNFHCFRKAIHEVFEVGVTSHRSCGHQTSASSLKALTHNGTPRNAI
Target,log2 fold change [1],log2 fold change [2],log2 fold change [3],log2 fold change [4],log2 fold change (Nexturastat A),log2 fold change (vemurafenib),log2 fold change [5],log2 fold change [6],log2 fold change (givinostat),log2 fold change (barasertib),log2 fold change [7],log2 fold change (volasertib),log2 fold change [8],log2 fold change (epoxomicin),log2 fold change [9],log2 fold change [10],log2 fold change [11],log2 fold change (rosiglitazone),log2 fold change [12],log2 fold change [13]
RAC3 (UniProt P60763),0.025,-0.021,0.084,-0.004,-0.042,0.006,-0.006,-0.044,-0.037,-0.015,0.039,0.075,-0.082,-0.008,0.051,-0.149,0,0,-0.095,0.035
RPTOR (UniProt Q8N122),0.009,0.019,0.027,0.025,-0.018,0.017,0.09,0.012,-0.007,-0.007,-0.116,-0.237 (active),0.064,0.034,0.001,-0.08,0.03,0.034,-0.037,-0.197
RBM26 isoform 3 (UniProt Q5T8P6),0.017,–,–,–,–,–,–,–,–,–,–,–,–,–,–,–,–,–,–,–
SCAF8 isoform 2 (UniProt Q9UPN6),0.048,0.002,-0.03,0.076,0,-0.001,0.004,-0.013,0.038,0.067,-0.065,-0.27,0.037,0.101,-0.003,0.071,0.1,0.091,-0.045,0.015
RPL38 (UniProt P63173),0.032,0.017,-0.038,-0.045,0.075,-0.003,0.006,0.069,-0.054,-0.025,0.076,0.187,0.033,-0.062,-0.022,-0.03,-0.02,-0.012,-0.004,0.052
RPS3 (UniProt P23396),0.011,0.003,-0.077,-0.042,0.069,-0.086,-0.102,0.041,0.007,-0.088,0.147,0.34,0.011,-0.125,0.033,0.125,-0.071,-0.064,0.085,0.045
RRAGC (UniProt Q9HB90),0.005,0.003,0.017,0.008,-0.07,-0.027,0.047,-0.048,0.052,-0.011,-0.009,-0.003,-0.051,-0.045,0.041,0,-0.024,0.05,-0.067,-0.177
RPL31 (UniProt P62899),-0.005,0.01,-0.086,-0.075,0.168,-0.145,-0.15,0.092,0.031,-0.149,0.212,0.457,0.01,-0.238,0.036,0.216,-0.108,-0.124,0.251,0.259
SLBP (UniProt Q14493),-0.012,-0.08,0.019,0.099,-0.218,0.028,0.057,0.024,0.055,0.06,-0.052,-0.034,0.013,0.127,-0.03,0,-0.003,-0.048,0.113,-0.291 (active)
RNF187 (UniProt Q5TA31),-0.074,-0.102,0.048,-0.005,0.085,-0.106,0.039,0,0.036,0.041,0.155,0.074,0.061,0.15,-0.061,0.002,0.24,0.004,-0.104,-0.073
RALA (UniProt P11233),-0.007,-0.006,0.02,0.132,0.021,-0.031,0.05,0.019,-0.002,-0.001,0.084,0.025,-0.044,-0.054,0.021,0.029,-0.029,-0.021,-0.115,0.434 (active)
SACM1L (UniProt Q9NTJ5),0.08,-0.024,-0.004,0.031,-0.03,0.052,0.069,0.043,0.028,0.049,-0.193,-0.534 (active),-0.001,0.019,0.029,-0.019,0.033,0.021,-0.076,0.031
ROCK2 (UniProt O75116),0.009,-0.044,-0.037,0.02,-0.004,0.034,-0.005,-0.06,0.055,0.027,-0.033,-0.139,-0.009,0.063,-0.028,-0.178,0.007,0.177,-0.02,-0.042
SH3GLB2 (UniProt Q9NR46),0.047,-0.052,0.025,0.033,-0.064,0.058,0.058,0.021,0.049,0.051,-0.148,-0.378 (active),0.072,0.041,-0.058,-0.101,0.033,0.041,0.016,-0.254
RAB3GAP2 (UniProt Q9H2M9),-0.001,-0.018,0.017,-0.029,0.215,0.06,0.026,0.092,0.106,0.068,-0.101,-0.358,0.044,0.022,-0.041,0.088,0.04,0.053,0.133,-0.132
RRP12 (UniProt Q5JTH9),0.036,-0.012,0.094,-0.043,0.371,-0.087,-0.012,0.074,0.209,-0.018,0.246,0,0.029,0.054,-0.036,-0.057,-0.046,0.026,0.066,0.161
SIRT2 (UniProt Q8IXJ6),0.014,-0.051,-0.016,0.027,0.004,0.012,-0.022,-0.002,0.004,0.015,0.077,0.624 (active),0.043,-0.015,-0.017,-0.038,0.009,0.033,-0.041,-0.025
